Compound activity deposited in PubChem BioAssay by Center for Chemical Genomics, University of Michigan.
This is one part of a sample in which hits are shown more often than they occur.
Dicer inh: inhibitors of Dicer pre-microRNA processing, primary screen, biochemical, cat-ELCCA, chemiluminescence. hit rate 6% among 47,000. z-score at 25 µM. cat-ELCCA pre-miR-21 Dicer processing; hits give high values. Endoribonuclease Dicer (Homo sapiens), Q9UPY3; in the data active = z-score above about 3, passing the limit was not always enough;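 also: plate controls were vehicle for no effect and no enzyme for full effect; higher signal means more uncleaved substrate so more Dicer inhibition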
Target sequence (Q9UPY3 whole entry, looked up): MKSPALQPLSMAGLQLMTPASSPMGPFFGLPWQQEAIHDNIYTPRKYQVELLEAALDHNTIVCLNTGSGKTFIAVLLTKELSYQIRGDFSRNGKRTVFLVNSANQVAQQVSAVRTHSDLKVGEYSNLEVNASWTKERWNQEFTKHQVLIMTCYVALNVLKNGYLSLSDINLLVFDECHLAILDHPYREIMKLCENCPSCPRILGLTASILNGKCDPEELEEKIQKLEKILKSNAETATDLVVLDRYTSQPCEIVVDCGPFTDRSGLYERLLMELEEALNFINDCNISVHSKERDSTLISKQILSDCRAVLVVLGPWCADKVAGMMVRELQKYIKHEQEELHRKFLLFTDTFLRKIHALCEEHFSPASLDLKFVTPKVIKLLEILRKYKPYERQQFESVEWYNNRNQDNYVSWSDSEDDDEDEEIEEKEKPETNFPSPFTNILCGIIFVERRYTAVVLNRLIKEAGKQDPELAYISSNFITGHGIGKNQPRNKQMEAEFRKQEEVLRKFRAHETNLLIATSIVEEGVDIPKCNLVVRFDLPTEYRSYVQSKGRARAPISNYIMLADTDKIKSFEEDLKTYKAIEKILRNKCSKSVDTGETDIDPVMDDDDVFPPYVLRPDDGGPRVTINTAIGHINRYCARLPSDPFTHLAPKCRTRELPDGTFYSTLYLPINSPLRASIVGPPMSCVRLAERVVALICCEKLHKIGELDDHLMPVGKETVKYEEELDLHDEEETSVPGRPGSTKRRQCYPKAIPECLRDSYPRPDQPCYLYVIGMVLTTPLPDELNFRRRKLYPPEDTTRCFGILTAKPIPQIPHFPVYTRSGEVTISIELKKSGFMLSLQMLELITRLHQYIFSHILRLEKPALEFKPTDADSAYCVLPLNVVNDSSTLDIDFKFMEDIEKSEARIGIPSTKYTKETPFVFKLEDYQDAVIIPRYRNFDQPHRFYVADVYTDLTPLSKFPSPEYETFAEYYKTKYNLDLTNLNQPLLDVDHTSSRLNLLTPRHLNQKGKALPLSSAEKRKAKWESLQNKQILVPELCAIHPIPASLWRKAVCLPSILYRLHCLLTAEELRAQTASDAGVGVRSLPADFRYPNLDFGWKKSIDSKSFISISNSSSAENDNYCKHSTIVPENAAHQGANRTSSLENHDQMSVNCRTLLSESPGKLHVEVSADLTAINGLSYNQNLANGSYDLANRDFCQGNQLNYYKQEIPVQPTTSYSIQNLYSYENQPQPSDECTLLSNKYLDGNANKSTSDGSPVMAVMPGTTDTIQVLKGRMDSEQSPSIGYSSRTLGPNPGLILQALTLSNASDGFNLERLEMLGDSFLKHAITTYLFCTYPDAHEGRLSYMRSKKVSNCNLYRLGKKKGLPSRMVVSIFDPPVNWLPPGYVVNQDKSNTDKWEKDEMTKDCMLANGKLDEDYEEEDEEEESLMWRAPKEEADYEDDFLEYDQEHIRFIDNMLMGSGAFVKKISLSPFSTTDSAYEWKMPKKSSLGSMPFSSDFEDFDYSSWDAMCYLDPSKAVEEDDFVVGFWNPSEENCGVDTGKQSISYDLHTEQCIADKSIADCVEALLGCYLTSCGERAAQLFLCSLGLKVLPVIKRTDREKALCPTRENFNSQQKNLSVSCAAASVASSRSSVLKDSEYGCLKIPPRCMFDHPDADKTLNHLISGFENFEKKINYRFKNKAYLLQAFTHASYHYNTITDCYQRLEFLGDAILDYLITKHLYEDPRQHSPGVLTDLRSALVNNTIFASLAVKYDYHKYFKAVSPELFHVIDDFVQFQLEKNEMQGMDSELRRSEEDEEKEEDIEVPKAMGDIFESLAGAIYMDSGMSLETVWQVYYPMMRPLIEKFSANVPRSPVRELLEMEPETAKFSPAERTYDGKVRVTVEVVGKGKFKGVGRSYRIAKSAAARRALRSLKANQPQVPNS
Active calls of the source: *.

SMILES | Dicer inh
COC(=O)c1sc(N2C(=O)C(O)=C(C(=O)c3cccs3)C2c2ccc(C(C)C)cc2)nc1C (configuration not stated) | 2.4
O=C1c2ccccc2-c2nc3cc(C(F)(F)F)ccc3nc21 | -1.7
Nc1ccc(SC(C[N+](=O)[O-])c2ccc(F)cc2)cc1 (configuration not stated) | -7.8
COC(=O)c1ccc(CN2C(=O)C(=O)c3ccccc32)o1 | 3.7*
COC(=O)C1=C(C)NC2=C(C(=O)CC(c3ccccc3)C2)C1c1ccccc1OC(C)C (configuration not stated) | 0.57
O=c1c2ccccc2c(-c2ccccc2)nn1CN1CCCC1 | 0.21
CC(C)NC(=O)Cn1cc(C(=O)C(C)(C)C)c2ccccc21 | 0.8
Cc1ccnc(N(C(=O)Nc2ccc(Cl)cc2)C2=NCC(C)S2)c1 (configuration not stated) | 0.68
N#Cc1c(Oc2ccc(Cl)cc2)ccc([N+](=O)[O-])c1Oc1ccc(Cl)cc1 | -2.4
O=[N+]([O-])c1ccc2c(c1)ncn2-c1ccccc1 | 1.7
O=C(O)c1cccc(S(=O)(=O)Nc2ccc3oc(=O)sc3c2)c1 | -0.91
CCOCCn1c(=O)c2c(nc3n2CCCCN3c2ccc(OCC)cc2)n(C)c1=O | 0.36
CC(C)(C)c1ccc(C(=O)Oc2c(Cl)cncc2Cl)cc1 | 0.22
Cc1ccc(-c2n[nH]c(=O)c3ccccc23)cc1S(=O)(=O)NC(C)(C)C | 0.82
CCOC(=O)c1sc(N/N=C/c2cccs2)c2c1CC(C)(C)CC2=O | -0.07
CCCCC(C(=O)O)N1C(=O)C2C3c4ccccc4C(c4ccccc43)C2C1=O (configuration not stated) | 3.5*
Cc1c(C(=O)/C=C/N(C)C)sc2ccccc12 | -0.86
CC(c1ccccc1)n1c(SCC(=O)c2ccc(F)cc2)n[nH]c1=O (configuration not stated) | 0.42
CC(C)(C)OC(=O)NC(CSCc1ccccc1)C(N)=O (configuration not stated) | -0.41
Cc1cc(Nc2ccccc2)n2ncnc2n1 | -1.4
COc1ccc(C(=O)/C(C#N)=N/Nc2cccc(Cl)c2Cl)cc1 | 8.3*
CCCCC#Cc1ccc(C(=O)NNC(=S)NC)o1 | 0.48
Cc1noc(C)c1-n1sc(=O)n(CC2CC2)c1=O | 0.01
CCOc1ccc(/C=C/c2nc(-c3ccc(Cl)cc3)no2)cc1OCC | 3.1*
CC(C)CNC1CC(=O)N(c2ccc(C(C)C)cc2)C1=O (configuration not stated) | -0.87
SMILES | Dicer inh
Cc1cccc(N2C(=O)CC(n3ccnc3)C2=O)c1C (configuration not stated) | 3.5*
OCCCNNC(=S)Nc1ccc(Cl)cc1Cl | 1
O=C1c2oc3ccccc3c(=O)c2C(c2ccc(O)cc2)N1c1ccccn1 (configuration not stated) | 5.1*
CC(C)c1nnc(NC(=O)CCCC(=O)O)s1 | -1
CCOc1ccc2c(c1)C(C)=CC(C)(C)N2S(=O)(=O)c1ccc(Cl)cc1 | 0.79
CCc1ccc(C2C(C(=O)OC)=C(C)NC3=C2C(=O)CCC3)s1 (configuration not stated) | -0.98
COc1cc2c(C(=O)O)c(C)n(-c3ccccc3)c2cc1Br | 3.1*
Cc1cc(C)c2c(n1)sc1c(=O)n(/N=C/c3ccccc3)c(C)nc12 | -0.57
CCc1cc2c(=O)c(-c3nc4ccccc4n3C)coc2c(CN(C)C)c1O | 3.4*
Cc1ccc(C(=O)/C=C/Sc2nc3ccc(C)cc3[nH]2)cc1 | 1.1
COc1ccc(-c2cn(C(=O)c3cccs3)nc2C)cc1 | -0.56
N#Cc1cc(Cl)ccc1Nc1ncnc(N)n1 | 0.41
CCOC(=O)c1nnn(-c2nonc2N)c1CN(C)C | -0.78
COCCCNC(=S)Nc1ccc(F)cc1 | -0.92
C#CC(C)(C)NC(=S)Nc1ccc(C)cc1C | -0.73
CC1=CC(C)(C)N(C(=O)CSc2nncn2C)c2ccccc21 | 0.89
Cc1cc(C)c2c(N)c(S(=O)(=O)Cc3ccccc3)sc2n1 | 4.1*
CCOC(=O)c1c(NC(=O)C(=O)c2c[nH]c3ccccc23)sc2c1CCCC2 | 0.62
COc1ccc(C2CC(=O)C3=C(C2)NC(C)=C(C#N)C3c2cc3c(cc2Cl)OCO3)cc1 (configuration not stated) | 0.12
S=c1[nH]nc(-c2ccco2)n1-c1ccc(OCc2ccccc2)cc1 | -0.84
CCCCCNC(=O)Cn1cnc2c1c(=O)n(C)c(=O)n2C | -0.48
COc1ccc2c3c(cccc13)C(=O)CC2 | 4.2*
Cc1cc2n(n1)C(c1ccsc1)Nc1c(C)cccc1-2 (configuration not stated) | -0.46
Fc1ccc(C2C3CCc4ccccc4C3=NN2C(=S)Nc2ccc(Cl)cc2)cc1 (configuration not stated) | -1.4
CCOc1c(Nc2cccc(OC)c2)c(=O)c1=O | -0.58
SMILES | Dicer inh
Oc1ccccc1Nc1nc(-c2cccnc2)nc2ccccc12 | 11*
CC(=O)OCC12COC(c3ccc(OC(C)=O)cc3)C(C(C)=CC1C)C2C (configuration not stated) | 3.4*
COC(=O)C1=C(C)NC2=C(C(=O)CC(C)(C)C2)C1c1ccc(OCc2ccccc2)cc1OC (configuration not stated) | -0.23
CSc1nnc(SCC(=O)c2ccc3c(c2)OCCO3)s1 | 1.9
N/C(=N\OC(=O)Nc1ccc(Cl)cc1)c1ncc([N+](=O)[O-])s1 | -2.5
CC(O)CN1C(=O)c2cccc3cc([N+](=O)[O-])cc(c23)C1=O (configuration not stated) | 1.8
Cc1c(CNC(=O)c2cc3n(n2)C(C(F)(F)F)CC(c2ccc4c(c2)OCO4)N3)cnn1C (configuration not stated) | -1.9
Cc1cc(C)nc(SCC(=O)c2ccc(F)cc2F)n1 | 3.7*
CCOc1ccc2nc(NC(=O)c3cccs3)sc2c1 | 4*
O=S(=O)(N=S1CCN(c2ccc(C(F)(F)F)cn2)CC1)c1ccc(Cl)cc1 | -0.7
Cc1ccc(S(=O)(=O)Nc2ccc(Cl)c3cccnc23)cc1 | 3.2*
Cc1cc(NC2=NS(=O)(=O)c3ccccc32)ccc1Br | 0.6
Fc1cccc(NC(=S)NN=C2CCCCCC2)c1 | 4.2*
COC(=O)/C(=C/N(C)C)Sc1cc(C)c(Cl)cc1Cl | -0.75
Cc1ccc(-c2noc(/C=C/c3ccccc3Cl)n2)cc1 | -0.52
CCc1ccnc(NS(=O)(=O)c2ccc(C)c(Cl)c2)c1 | 0.91
Cn1cnc(S(=O)(=O)NCC2CCN(S(=O)(=O)c3ccccc3)CC2)c1 | 1.2
O=C(Oc1cccc2[nH]ccc12)c1ccc(C(F)(F)F)cc1 | -0.51
Cc1ccc(C2C3=C(CC(C)(C)CC3=O)NC3=C2C(=O)CC(C)(C)C3)cc1 | 4.6*
Clc1ccc(CSc2nsc(SCc3ccc(Cl)cc3)n2)cc1 | 0
O=C(NNC(=O)c1ccccc1)NC(=O)c1ccccc1Cl | -1.4
CCSC1=N/C(=C\c2ccc(OC(C)=O)c(Br)c2)C(=O)S1 | 0.77
CN1C(=O)C(O)(CC(=O)c2ccc(C(C)(C)C)cc2)c2ccccc21 (configuration not stated) | 0.59
Cc1ccc(C)c(S(=O)(=O)N(C(=O)c2cccnc2)c2ccc3oc(=O)sc3c2)c1 | 13
O=c1[nH]c(=O)n(-c2nc(-c3ccccc3)oc2-c2ccccc2)cc1Cl | -1.3
